Results from PubChem BioAssay (Tox21).
“And” between values parts separate entries of the source, which are not always exact repeats. Equal entries are not always repeated. Records with an inconclusive call do not appear. A structure can be active in one record and inactive in another. The source made the active and inactive calls. Unless noted, calls follow the shape of the dose curve; as a rule, active = well fitted curve in the direction sought with a large enough effect in the repeat runs; inconclusive = weak or mixed curves; inactive = no such curve, though single readings can be large; an effect the other way counts as inactive or inconclusive.

Assays:
[1] = molecular target: Retinoic acid receptor RXR-alpha (Homo sapiens) (UniProt P19793); test: qHTS assay to identify small molecule agonists of the RXR signaling pathway (AID 1159527; calls by dose curve; also: nearly all actives have a fitted effect of over 35% in size)
Sequence of Retinoic acid receptor RXR-alpha (Homo sapiens) (P19793 whole entry, looked up): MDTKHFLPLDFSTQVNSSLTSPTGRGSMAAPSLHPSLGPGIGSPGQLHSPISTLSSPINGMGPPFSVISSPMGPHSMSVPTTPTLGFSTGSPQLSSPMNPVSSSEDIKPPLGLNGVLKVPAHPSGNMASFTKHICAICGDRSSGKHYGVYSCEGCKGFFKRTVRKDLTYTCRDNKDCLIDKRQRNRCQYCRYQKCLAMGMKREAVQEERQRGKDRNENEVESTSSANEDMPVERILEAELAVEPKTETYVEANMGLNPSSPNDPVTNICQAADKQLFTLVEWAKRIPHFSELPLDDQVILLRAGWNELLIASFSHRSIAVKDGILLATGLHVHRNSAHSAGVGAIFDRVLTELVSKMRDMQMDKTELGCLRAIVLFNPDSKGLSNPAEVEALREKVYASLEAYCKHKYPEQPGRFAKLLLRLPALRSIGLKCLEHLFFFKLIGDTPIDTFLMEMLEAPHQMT
Method in brief: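 Cells plated at 2,000/well, rested 5 hr at 37 C, pin-dosed with DMSO compound solutions, incubated 16 hr, then loaded with B/G FRET substrate for 2 hr at RT before dual-emission fluorescence reading.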

[2] = qHTS assay to identify small molecule agonists of the RXR signaling pathway - cell viability counter screen (AID 1159529); also: nearly all actives have a fitted effect of over 50% in size; also: potency is read from the fitted curve at half-maximal effect
Method in brief: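 Steps: seed RXR-alpha-UAS-bla HEK 293T cells in assay medium containing 2% charcoal-stripped FBS; incubate 5 hr; add compounds in DMSO; incubate 16 hr at 37 C; after the bla read, add CellTiter-Glo and read luminescence at 30 min.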

[3] = qHTS assay to identify small molecule antagonists of the retinoid acid receptor (RAR) signaling pathway - cell viability counter screen (AID 1159551); also: nearly all actives have a fitted effect of over 35% in size
Method in brief: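 Cells (C3RL4) are plated, incubated overnight, dosed with compound in DMSO, then given retinol at 1 uM final. After 6 h at 37 C, CellTiter-Glo is added and luminescence read following 30 min at room temperature.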

[4] = qHTS assay to identify small molecule antagonists of the retinoic acid receptor (RAR) signaling pathway (AID 1159552; also: nearly all actives have a fitted effect of over 50% in size; also: potency is read from the fitted curve at half-maximal effect)
Method in brief: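 Retinol at 1 uM final stimulated RARE-luciferase expression in C3RL4 cells exposed to test compounds for 6 hr at 37 C. Reduced luminescence, read 30 min after detection reagent, indicated pathway antagonism.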

[5] = qHTS assay to identify small molecule agonists of the retinoic acid receptor (RAR) signaling pathway (AID 1159553); also: potency is read from the fitted curve at half-maximal effect
Method in brief: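 Seed C3RL4 reporter cells at 1,000 per well and incubate overnight at 37 C. Add compounds in DMSO, incubate 6 hr. Add luciferase reagent, wait 30 min at room temperature, read luminescence.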

[6] = qHTS assay to identify small molecule antagonists of the estrogen related receptor (ERR) signaling pathway from Tox21 library - cell viability counter screen (AID 1224834); also: nearly all actives have a fitted effect of over 30% in size
Method in brief: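 ERR cells, 2,000/well; 6 h settle at 37 C/5% CO2; pin-tool compound transfer in DMSO; 17.5 h at 37 C; CellTiter-Fluor, 30 min; fluorescence intensity.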

[7] = molecular target: Luciferin 4-monooxygenase (Photinus pyralis) (UniProt P08659); test: qHTS assay to identify small molecule inhibitors of firefly luciferase (AID 1224835); also: nearly all actives have a fitted effect of over 25% in size; also: potency is read from the fitted curve at half-maximal effect
Sequence of Luciferin 4-monooxygenase (Photinus pyralis) (P08659 whole entry, looked up): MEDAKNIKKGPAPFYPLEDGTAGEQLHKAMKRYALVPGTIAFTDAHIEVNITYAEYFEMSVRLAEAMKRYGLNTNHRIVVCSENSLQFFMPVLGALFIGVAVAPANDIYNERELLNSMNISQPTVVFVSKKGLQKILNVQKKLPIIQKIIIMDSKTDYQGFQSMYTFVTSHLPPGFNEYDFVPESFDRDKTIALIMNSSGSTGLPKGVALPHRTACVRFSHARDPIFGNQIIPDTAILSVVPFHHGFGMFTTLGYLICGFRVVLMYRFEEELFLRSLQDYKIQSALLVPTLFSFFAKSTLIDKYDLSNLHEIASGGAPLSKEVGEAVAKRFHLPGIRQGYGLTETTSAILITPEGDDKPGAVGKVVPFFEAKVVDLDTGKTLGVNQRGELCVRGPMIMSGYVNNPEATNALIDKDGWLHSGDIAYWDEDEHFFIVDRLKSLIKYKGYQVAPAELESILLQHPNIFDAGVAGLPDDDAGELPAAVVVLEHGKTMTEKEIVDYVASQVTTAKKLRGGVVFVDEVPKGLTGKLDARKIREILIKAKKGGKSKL
Method in brief: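 Biochemical qHTS: compounds run as interplate titrations against purified firefly enzyme, with D-luciferin and ATP each at its KM concentration. Light output recorded by CCD imaging.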

[8] = qHTS assay to identify small molecule agonists of the constitutive androstane receptor (CAR) signaling pathway - cell viability counter screen (AID 1224836); also: nearly all actives have a fitted effect of over 45% in size; also: potency is read from the fitted curve at half-maximal effect
Method in brief: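 Cells were seeded and incubated 4 hrs. Compounds were added across 15 concentrations together with PK11195 at 0.75 uM final. Plates were incubated 23 hrs at 37 C. CellTiter-Fluor was added and fluorescence measured.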

[9] = qHTS assay to identify small molecule antagonists of the constitutive androstane receptor (CAR) signaling pathway - cell viability counter screen (AID 1224837); also: series mostly up to about 92 µM; nearly all actives have a fitted effect of over 45% in size
Method in brief: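 Viability was measured with CellTiter-Fluor in a HepG2 line carrying stably transfected hCAR and a CYP2B6-2.2kb construct. Cells were exposed for 23 hr at 37 C to 15 compound concentrations with 50 nM CITCO as agonist.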

[10] = molecular target: Nuclear receptor subfamily 1 group I member 3 (Homo sapiens) (UniProt Q14994); test: qHTS assay to identify small molecule antagonists of the constitutive androstane receptor (CAR) signaling pathway (AID 1224838);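 also: HepG2 cells stably expressing hCAR with CYP2B6 luciferase reporter stimulated by CITCO; nearly all actives have a fitted effect of over 40% in size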
Sequence of Nuclear receptor subfamily 1 group I member 3 (Homo sapiens) (Q14994 whole entry, looked up): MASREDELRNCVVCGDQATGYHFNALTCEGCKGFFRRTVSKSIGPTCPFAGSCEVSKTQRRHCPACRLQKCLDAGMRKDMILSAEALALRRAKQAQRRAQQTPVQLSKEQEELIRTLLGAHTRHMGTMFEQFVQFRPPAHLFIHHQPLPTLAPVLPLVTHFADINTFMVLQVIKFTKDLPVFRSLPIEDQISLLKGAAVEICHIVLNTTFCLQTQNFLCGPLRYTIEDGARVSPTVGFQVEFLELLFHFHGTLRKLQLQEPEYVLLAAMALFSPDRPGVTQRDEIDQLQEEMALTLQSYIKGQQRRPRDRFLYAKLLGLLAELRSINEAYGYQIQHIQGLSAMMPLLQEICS
Method in brief: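 Antagonist mode used CITCO at a final 50 nM to activate CAR in human hepatoma HepG2 cells carrying stable hCAR and a 2.2 kb CYP2B6 promoter-luciferase construct. Compounds were tested at 15 concentrations over 24 h, with luminescence as the end point.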

[11] = molecular target: Nuclear receptor subfamily 1 group I member 3 (Homo sapiens) (UniProt Q14994); test: qHTS assay to identify small molecule agonists of the constitutive androstane receptor (CAR) signaling pathway (AID 1224839); also: nearly all actives have a fitted effect of over 15% in size; also: potency is read from the fitted curve at half-maximal effect
Method in brief: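 Cells were plated and incubated 4 hrs, then dosed with compounds at 15 concentrations. PK11195 was added to 0.75 uM final. After 24 hrs at 37 C, luciferase luminescence was measured.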

[12] = qHTS assay to identify small molecule antagonists of the estrogen related receptor signaling pathway with the pleiotropic PPARgamma coactivator (PGC) from Tox21 10K library - cell viability counter screen (AID 1224840; active = well fitted cell-killing curve with a large enough effect in the repeat runs, not every such curve was filed as active; also: nearly all actives have a fitted effect of over 40% in size)
Method in brief: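 Multiplexed viability counter screen in the PGC/ERR cell line: cells treated with DMSO-dissolved compounds for 17.5 hours at 37 C, then viability measured as CellTiter-Fluor fluorescence.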

[13] = molecular target: Thyrotropin receptor (Homo sapiens) (UniProt P16473); test: qHTS assay to identify small molecule agonists of the thyroid stimulating hormone receptor (TSHR) signaling pathway (AID 1224843; calls by dose curve; also: nearly all actives have a fitted effect of over 45% in size; also: potency is read from the fitted curve at half-maximal effect)
Sequence of Thyrotropin receptor (Homo sapiens) (P16473 whole entry, looked up): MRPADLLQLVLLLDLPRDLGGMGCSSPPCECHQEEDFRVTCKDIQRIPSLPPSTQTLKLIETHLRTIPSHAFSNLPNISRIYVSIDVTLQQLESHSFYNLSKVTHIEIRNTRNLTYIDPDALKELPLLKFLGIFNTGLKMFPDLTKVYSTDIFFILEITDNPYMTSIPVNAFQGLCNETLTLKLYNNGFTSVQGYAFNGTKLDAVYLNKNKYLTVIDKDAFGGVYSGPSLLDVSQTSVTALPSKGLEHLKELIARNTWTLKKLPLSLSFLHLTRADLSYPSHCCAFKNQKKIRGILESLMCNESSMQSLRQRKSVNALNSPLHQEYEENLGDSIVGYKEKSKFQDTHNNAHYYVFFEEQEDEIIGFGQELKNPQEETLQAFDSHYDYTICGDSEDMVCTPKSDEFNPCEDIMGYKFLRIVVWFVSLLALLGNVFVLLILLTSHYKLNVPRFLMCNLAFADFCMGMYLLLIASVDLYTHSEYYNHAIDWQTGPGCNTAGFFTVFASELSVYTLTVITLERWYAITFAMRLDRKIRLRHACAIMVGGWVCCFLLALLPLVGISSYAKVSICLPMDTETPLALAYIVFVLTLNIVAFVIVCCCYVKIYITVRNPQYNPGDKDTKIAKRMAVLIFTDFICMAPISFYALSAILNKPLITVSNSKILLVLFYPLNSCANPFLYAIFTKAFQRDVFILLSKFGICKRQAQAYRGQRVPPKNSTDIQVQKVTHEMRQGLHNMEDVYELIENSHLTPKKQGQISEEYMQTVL
Method in brief: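 HEK293/TSHR, 800 cells/well; cpd 30 min RT; add cAMP-d2 + anti-cAMP-cryptate, 1 h RT; fluorescence read on plate reader. 15-pt titration, n=3.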

[14] = qHTS assay to identify small molecule antagonists of the estrogen related receptor signaling pathway with the pleiotropic PPARgamma coactivator (PGC) from Tox21 10K library (AID 1224841; call rule not given here; also: series mostly up to about 92 µM; actives are mostly falling curves and most rising ones were filed inactive; nearly all actives have a fitted effect of over 50% in size)
Method in brief: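 Steps: plate 2,000 PGC/ERR cells per well; incubate 6 h at 37 C with 5% CO2; transfer compounds from DMSO stocks by pin tool; incubate 18 h at 37 C; add One-Glo; measure luminescence 30 min later.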

[15] = qHTS assay to identify small molecule agonists of the estrogen related receptor signaling pathway with the pleiotropic PPARgamma coactivator (PGC) from Tox21 10K library (AID 1224842); also: nearly all actives have a fitted effect of over 15% in size; also: potency is read from the fitted curve at half-maximal effect
Method in brief: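 PGC/ERR reporter cell line, 2,000 cells per well, incubated 6 h at 37 C before 23 nL compound in DMSO was added. After 18 h at 37 C, One-Glo luminescence read following 30 min at room temperature.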

[16] = qHTS assay to identify small molecule agonists of the estrogen related receptor (ERR) signaling pathway (AID 1224820)
Method in brief: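 Luminescence readout (One-Glo, 30 min RT) from NTP-supplied ERR cell line exposed to compounds for 18 h at 37 C. Cells seeded 2,000 per well and pre-incubated 6 h before pin-tool compound transfer.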

[17] = qHTS assay to identify small molecule agonists of the estrogen related receptor signaling pathway with the pleiotropic PPARgamma coactivator (PGC) (AID 1224823)
Method in brief: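 Luminescence readout (One-Glo, 30 min RT) from PGC/ERR cell line treated 18 h at 37 C with pin-tool-delivered DMSO compound solutions; cells plated 6 h before dosing. Quantitative HTS format.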

[18] = qHTS assay to identify small molecule antagonists of the estrogen related receptor (ERR) signaling pathway - cell viability counter screen (AID 1224818);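 also: series mostly up to about 46 µM; viability measured after 17.5 h of compound exposure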
Method in brief: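 ERR cells, 2,000/well; 6 h settle at 37 C/5% CO2; compound pin transfer (DMSO); 17.5 h at 37 C; CellTiter-Fluor, 30 min, fluorescence read.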

Measured: Potency

CCC(C)(O)CCCC(C)C (centres undefined)
not listed: [14] | [15] | [16] | [17] | [18]
inactive: all other assays above

O=Cc1ccccc1O
not listed: [10] | [14] | [15] | [16] | [17] | [18]
inactive: all other assays above

Cc1cccc([N+](=O)[O-])c1C
not listed: [13] | [14] | [15] | [16] | [17] | [18]
inactive: all other assays above

O=C(c1ccccc1)c1ccccc1O
not listed: [16] | [17] | [18]
inactive: all other assays above

CC(CCC(=O)O)(c1ccc(O)cc1)c1ccc(O)cc1
not listed: [16] | [17] | [18]
inactive: all other assays above

O=CCc1ccccc1
not listed: [10] | [13] | [14] | [15] | [16] | [17] | [18]
inactive: all other assays above

Cn1cnc([N+](=O)[O-])c1Sc1ncnc2nc[nH]c12
24.2 µM (active) and inactive: [15]
48.3 µM (active) and inactive: [4]
active: [8] 6.82 µM
not listed: [6] | [9] | [10] | [18]
inactive: all other assays above

CCCCC(CC)COCC1CO1 (centres undefined)
not listed: [10] | [16] | [17] | [18]
inactive: all other assays above

OCCO
not listed: [10] | [14] | [15] | [16] | [17] | [18]
inactive: all other assays above

COc1ccc(OC)c(C(O)CNC(=O)CN)c1 (centres undefined)
not listed: [16] | [17] | [18]
inactive: all other assays above

CN1C(C(=O)Nc2ccccn2)=C(O)c2ccccc2S1(=O)=O
not listed: [7] | [10] | [14] | [15] | [16] | [17]
inactive: all other assays above

C#C[C@]1(O)CC[C@H]2[C@@H]3CCc4cc(OC)ccc4[C@H]3CC[C@@]21C
active: [11] 27.3 µM and 23.7 µM | [13] 19.3 µM
not listed: [15] | [16] | [17] | [18]
inactive: all other assays above

C=CC(C)(CCC=C(C)C)OC(C)=O (centres undefined)
not listed: [10] | [14] | [15] | [16] | [17] | [18]
inactive: all other assays above

CC(=O)c1ccccn1
not listed: [14] | [15] | [16] | [17] | [18]
inactive: all other assays above

CN(C)c1nc(N(C)C)nc(N(C)C)n1
not listed: [11] | [14] | [15] | [16] | [17]
inactive: all other assays above

COc1ccc(C(=O)CC(=O)c2ccc(C(C)(C)C)cc2)cc1
13.6 µM (active) and inactive: [7]
58.7 µM (active) and inactive: [5]
not listed: [14] | [15] | [16] | [17] | [18]
inactive: all other assays above

Clc1nc(Cl)c(Cl)c(Cl)c1Cl
not listed: [10] | [16] | [17] | [18]
inactive: all other assays above

Cc1[nH]c(=O)c(C#N)cc1-c1ccncc1
not listed: [13] | [14] | [15] | [16] | [17]
inactive: all other assays above

OC[C@H]1O[C@@H]2O[C@H]3[C@H](O)[C@@H](O)[C@@H](O[C@H]4[C@H](O)[C@@H](O)[C@@H](O[C@H]5[C@H](O)[C@@H](O)[C@@H](O[C@H]6[C@H](O)[C@@H](O)[C@@H](O[C@H]7[C@H](O)[C@@H](O)[C@@H](O[C@H]8[C@H](O)[C@@H](O)[C@@H](O[C@H]1[C@H](O)[C@H]2O)O[C@@H]8CO)O[C@@H]7CO)O[C@@H]6CO)O[C@@H]5CO)O[C@@H]4CO)O[C@@H]3CO
21.9 µM (active) and inactive: [2]
not listed: [10] | [14] | [15] | [16] | [17] | [18]
inactive: all other assays above
